Test results from PubChem BioAssay AID493210 (National Center for Advancing Translational Sciences (NCATS), 2011).
This is one part of the list. Activity calls are given as the source filed them. The call rests on the fitted dose curve.

Target: Aldehyde dehydrogenase 1A1 (Homo sapiens) (UniProt P00352)
Test: Inhibitors of Aldehyde Dehydrogenase 1 (ALDH1A1): Followup Confirmation and Counterscreen
Settings: purified ALDH1A1, NADH fluorescence, propionaldehyde/NAD+
Description: Aldehyde dehydrogenase 1 (ALDH1A1) catalyzes the NAD+ dependent oxidation of a variety of endogenous and exogenous aldehydes to the corresponding carboxylic acids. The enzyme is the critical step in the metabolic activation of retinoic acid, which plays essential roles as nuclear receptor ligand. […] See [1] through for more information on ALDH1A1. Inhibition of ALDH1A1 activity was screened by utilizing propionaldehyde as an electron donor and NAD+ as an electron acceptor/cofactor. An increase in the fluorescence intensity due to conversion of NAD+ to NADH was used to measure the enzyme activity. See [5] for screening methodology used. References: [1] Manzer R, Qamar L, Estey T, Pappa A, Petersen DR, Vasiliou V. Molecular cloning and baculovirus expression of the rabbit corneal aldehyde dehydrogenase (ALDH1A1) cDNA. DNA Cell Biol. 2003 May;22(5):329-38. Collard F, Vertommen D, Fortpied J, Duester G, Van Schaftingen E. Identification of 3-deoxyglucosone dehydrogenase as aldehyde dehydrogenase 1A1 (retinaldehyde dehydrogenase 1). Biochimie. 2007 Mar;89(3):369-73. Ziouzenkova O, Orasanu G, Sharlach M, Akiyama TE, Berger JP, Viereck J, Hamilton JA, Tang G, Dolnikowski GG, Vogel S, Duester G, Plutzky J. Retinaldehyde represses adipogenesis and diet-induced obesity. Nat Med. 2007 Jun;13(6):695-702. Molotkov A, Duester G. Genetic evidence that retinaldehyde dehydrogenase Raldh1 (Aldh1a1) functions downstream of alcohol dehydrogenase Adh1 in metabolism of retinol to retinoic acid. J Biol Chem. 2003 Sep 19;278(38):36085-90. […] Quantitative high-throughput screening: a titration-based approach that efficiently identifies biological activities in large chemical libraries. […]
Buffer: 100 mM Hepes pH 7.5, 0.01% Tween 20. […] The plates were immediately transferred to and read twice on ViewLux High-throughput CCD imager (Perkin-Elmer) 20 minutes apart using 360 nm excitation and 450 nm emission fluorescence protocol. The fluorescence intensity difference between the second and the first time points was used to compute reaction progress.

Aldehyde dehydrogenase 1A1 (Homo sapiens), sequence (P00352 whole entry, looked up): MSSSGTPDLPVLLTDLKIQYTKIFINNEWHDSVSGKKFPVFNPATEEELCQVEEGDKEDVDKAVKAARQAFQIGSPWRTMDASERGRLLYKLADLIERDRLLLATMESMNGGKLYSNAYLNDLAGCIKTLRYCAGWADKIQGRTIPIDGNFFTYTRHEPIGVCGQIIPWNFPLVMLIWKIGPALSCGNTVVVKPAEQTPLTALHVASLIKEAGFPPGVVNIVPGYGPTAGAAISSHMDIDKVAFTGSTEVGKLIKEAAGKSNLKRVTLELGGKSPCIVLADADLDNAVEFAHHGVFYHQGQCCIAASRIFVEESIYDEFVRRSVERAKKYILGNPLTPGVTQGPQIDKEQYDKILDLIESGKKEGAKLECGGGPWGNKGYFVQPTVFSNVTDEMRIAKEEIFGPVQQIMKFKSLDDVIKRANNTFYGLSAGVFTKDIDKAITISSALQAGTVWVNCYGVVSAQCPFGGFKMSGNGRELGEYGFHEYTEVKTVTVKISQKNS

Structure (SMILES)	Potency
O=C(CN(Cc1ccccc1)C(=O)c1ccc2c(c1)OCCO2)NCc1ccc2c(c1)OCO2	398 nM (active)
Cc1cccc2c1N(CC(=O)OC(C)C)C(=O)C2=O	22.4 nM (active)
CC1CCCN(C(=O)c2ccc3c(c2)C(=O)N(CCC2=CCCCC2)C3=O)C1 (stereo not drawn)	1260 nM (active)
